Test in all cases: NCI-60 one-dose screen, 48 h (100 = growth as untreated, 0 = no growth, -100 = all killed)
One test deals with NCI/ADR-RES ovarian. Conditions: 10 µM.
A further test has as its system T-47D breast. As to conditions: 10 µM.
Another test concerns BT-549 breast. As to conditions: 10 µM.
For the next test, the system named is MDA-MB-435 melanoma. As to conditions: 10 µM.
For the next test, the system named is SW-620 colon. As to conditions: 10 µM.
The test system of another test is MCF7 breast. As to conditions: 10 µM unless noted.
A further test has as its system HCT-116 colon. As to conditions: 10 µM.
For a further test, the system named is HCC-2998 colon. As to conditions: 10 µM.
The test system of another test is KM12 colon. Conditions: 10 µM.

Values joined by “and” are separate entries in the source; they are usually repeats but may differ in a detail not shown here. Equal entries are not always repeated. The panel holds about 83,000 compounds, 20% with a hit somewhere; the sample as a whole holds those more often.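 Method: cells in 96-well plates; compound added at one concentration; 48 h incubation; percent growth measured; values under 10 scored active.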 Active and inactive are the calls of the source.

Turning to `[Cl][Hg][c]1ccc2ccccc2c1`, the growth with NCI/ADR-RES ovarian was 63.9% (inactive); in the test with T-47D breast it was -56.8% (active); in the test on BT-549 breast it was -99% (active); in the test with MDA-MB-435 melanoma, -76.2% (active); with SW-620 colon it was -92.4% (active); with MCF7 breast it was -61.5% (active). The growth with HCT-116 colon was -100% (active); in the test on HCC-2998 colon, -49% (active); in the test on KM12 colon, 1.74% (active).
Take `COS(=O)(=O)c1ccccc1`: the growth is 107% (inactive) in the test on NCI/ADR-RES ovarian; 104% (inactive) in the test with T-47D breast; 107% (inactive) in the test with BT-549 breast; 108% (inactive) with MDA-MB-435 melanoma; 108% (inactive) in the test on SW-620 colon; 99.5% (inactive) with MCF7 breast. For the same compound, the growth with HCT-116 colon was 102% (inactive); in the test with HCC-2998 colon it was 101% (inactive); in the test on KM12 colon, 104% (inactive).
With `COc1ccc(/C=C(\C)[N+](=O)[O-])cc1OC`, the growth is 90.5% (inactive) with NCI/ADR-RES ovarian; -21.6% (active) in the test with T-47D breast; -29.7% (active) in the test with BT-549 breast; -59.1% (active) in the test on MDA-MB-435 melanoma; -42.4% (active) in the test with SW-620 colon; -34.6% (active) in the test on MCF7 breast. The results for the growth with HCT-116 colon, in the test on HCC-2998 colon and in the test with KM12 colon were -28.9% (active), 94.3% (inactive) and 54.6% (inactive), respectively.
`CCOP(=O)(OCC)C(O)c1ccccc1Cl` (configuration not stated): the growth in the test with NCI/ADR-RES ovarian was 103% (inactive); in the test on T-47D breast, 89.1% (inactive); with BT-549 breast, 109% (inactive); in the test on MDA-MB-435 melanoma, 119% (inactive); with SW-620 colon, 99.2% (inactive); with MCF7 breast, 103% (inactive). Further, the growth with HCT-116 colon is 98.8% (inactive); with HCC-2998 colon it was 102% (inactive); in the test on KM12 colon, 103% (inactive).
In the case of `CC12OOC(c3ccccc31)c1c2ccc2ccccc12` (configuration not stated), the growth is 50.3% (inactive) in the test on NCI/ADR-RES ovarian; -28.8% (active) in the test with T-47D breast; -82.2% (active) in the test with BT-549 breast; 46.2% (inactive) in the test on MDA-MB-435 melanoma; -52.1% (active) in the test on SW-620 colon; 48.5% (inactive) in the test on MCF7 breast. Further, the growth in the test with HCT-116 colon was -94.5% (active); in the test on HCC-2998 colon it was -91.7% (active); in the test with KM12 colon, -53.1% (active).
On to `C[C@]12CC[C@H]3[C@@H](CCC4=CC(=O)CC[C@@H]43)[C@@H]1CC[C@@H]2OC(=O)N(CCCl)N=O`, for which the growth in the test with NCI/ADR-RES ovarian is 49% (inactive); with T-47D breast, 54.2% (inactive); with BT-549 breast, 66.6% (inactive); with MDA-MB-435 melanoma, 68.5% (inactive); in the test with SW-620 colon, 52.5% (inactive); in the test with MCF7 breast, 58.4% (inactive). In addition, the growth in the test on HCT-116 colon was 51.7% (inactive); in the test with HCC-2998 colon, 58.1% (inactive); in the test with KM12 colon it was 28.2% (inactive).
Regarding `C[C@@H]1C[C@@H]([C@H](O)CC2CC(=O)NC(=O)C2)C(=O)[C@@H](C)C1`, the growth was 0.354% (active) with NCI/ADR-RES ovarian; 1.15% (active) in the test on T-47D breast; 3.02% (active) in the test with BT-549 breast; 9.77% (active) in the test on MDA-MB-435 melanoma; 8.04% (active) in the test on SW-620 colon; 9.88% (active) with MCF7 breast. The growth was 0.0527% (active) with HCT-116 colon, 2.14% (active) with HCC-2998 colon and 5.65% (active) in the test on KM12 colon.
Consider `Cc1ccc(C(=O)C2C(c3ccccc3)N2C2CCCCC2)cc1` (configuration not stated), for which the growth is 103% (inactive) and 99.7% (inactive) in the test on NCI/ADR-RES ovarian; 87.8% (inactive) and 89.7% (inactive) in the test with T-47D breast; 104% (inactive) and 105% (inactive) in the test on BT-549 breast; 95% (inactive) and 88.3% (inactive) in the test on MDA-MB-435 melanoma; 106% (inactive) and 95.2% (inactive) in the test with SW-620 colon; 97% (inactive) and 94.2% (inactive) in the test on MCF7 breast. Further, the growth was 92.5% (inactive) and 75.3% (inactive) in the test on HCT-116 colon; 114% (inactive) and 113% (inactive) in the test with HCC-2998 colon; 111% (inactive) and 100% (inactive) in the test with KM12 colon.
Take `CC(C)(C)OOC(=O)/C=C\C(=O)OOC(C)(C)C`: the growth in the test with NCI/ADR-RES ovarian is 109% (inactive); in the test with T-47D breast, 101% (inactive); in the test with BT-549 breast it was 104% (inactive); in the test on MDA-MB-435 melanoma it was 119% (inactive); with SW-620 colon it was 98.7% (inactive); with MCF7 breast, 98.7% (inactive). For the same compound, the growth in the test with HCT-116 colon is 106% (inactive); in the test on HCC-2998 colon, 104% (inactive); in the test with KM12 colon, 94.6% (inactive).
Turning to `NC(Cc1ccccc1)c1ccccc1` (configuration not stated), the growth with NCI/ADR-RES ovarian was 106% (inactive) and 102% (inactive); in the test on T-47D breast, 95.7% (inactive) and 101% (inactive); with BT-549 breast it was 91.1% (inactive) and 89.4% (inactive); in the test on MDA-MB-435 melanoma, 106% (inactive) and 102% (inactive); with SW-620 colon it was 112% (inactive) and 104% (inactive); in the test on MCF7 breast, 97.5% (inactive) and 97% (inactive). The growth with HCT-116 colon is 99.7% (inactive) and 98.4% (inactive); in the test on HCC-2998 colon, 105% (inactive) and 102% (inactive); with KM12 colon, 104% (inactive) and 110% (inactive).
On to `CC(=O)[O][Hg][c]1c(C)c(C)cc(C)c1C`, for which the growth with NCI/ADR-RES ovarian is 78.1% (inactive); with T-47D breast, -27.8% (active); in the test on BT-549 breast it was -70.4% (active); in the test on MDA-MB-435 melanoma, -91.4% (active); in the test on SW-620 colon it was -93.5% (active); with MCF7 breast, -6.63% (active). For the same compound, the results for the growth in the test with HCT-116 colon, with HCC-2998 colon and with KM12 colon were -98.8% (active), 12.5% (inactive) and 50.5% (inactive), respectively.
For `COc1cc(/C=C\[N+](=O)[O-])ccc1O`, the growth was 83.4% (inactive) and 98.4% (inactive) in the test with NCI/ADR-RES ovarian; 32.5% (inactive) and 71.1% (inactive) with T-47D breast; 56% (inactive) in the test with BT-549 breast; 78.5% (inactive) and 51.3% (inactive) in the test with MDA-MB-435 melanoma; 7.29% (active) and 67.5% (inactive) in the test on SW-620 colon; 9.85% (active) and 23.9% (inactive) with MCF7 breast. Also, the growth with HCT-116 colon was 59.3% (inactive) and 32.9% (inactive); with HCC-2998 colon, 100% (inactive) and 83.1% (inactive); in the test on KM12 colon, 80.2% (inactive) and 77.4% (inactive).
As for `O=C1CCC(=O)N1SC(Cl)(Cl)Cl`, the growth in the test on NCI/ADR-RES ovarian was 110% (inactive); in the test on T-47D breast it was 118% (inactive); with BT-549 breast, 104% (inactive); in the test with MDA-MB-435 melanoma it was 102% (inactive); in the test with SW-620 colon, 100% (inactive); with MCF7 breast it was 97.2% (inactive). Also, the growth was 106% (inactive) in the test with HCT-116 colon, 103% (inactive) with HCC-2998 colon and 105% (inactive) in the test with KM12 colon.

The values above are taken from PubChem BioAssay (NCI).
